Reference: PubChem BioAssay (NCATS)
Inconclusive results are not listed. The source made the active and inactive calls. Calls come from the whole dose curve; as a rule, active = well fitted curve in the direction sought with a large enough effect; inconclusive = small, poorly fitted or top-dose-only effect, or another doubt; inactive = no such curve, though single readings can be large; an effect the other way counts as inactive or inconclusive.

How the values were obtained:
[1] = BET inhibitor-based combinations targeting novel dependencies in MECOM-rearranged (r) AML: SET-2 cell line (AID 2202231); settings: SET-2 AML cells viability, CellTiter-Glo luminescence, 48 h; viability: stronger effect = lower value, concentration not given here; note: nearly all actives have a fitted effect of over 35% in size;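 for viability: plate controls were DMSO treated cells for no effect and wells without cells for full effect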
Method in brief: (§1)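 Viability of cells (500 per well) is scored by luminescent CellTiter-Glo at 48 hr post-dosing. Eleven-point titrations are normalized to DMSO and empty controls and reduced to AUC values.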

[2] = BET inhibitor-based combinations targeting novel dependencies in MECOM-rearranged (r) AML: MV-4-11 cell line (AID 2202233); note: nearly all actives have a fitted effect of over 45% in size
Method in brief: (§2)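 Using pin-tool transfer, drugs were added in 11 doses to cells (500/well), incubated 48 hr, and assessed with CellTiter-Glo. Z-AUC is a mean-centring transformation applied separately to each screened line.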

[3] = BET inhibitor-based combinations targeting novel dependencies in MECOM-rearranged (r) AML: HNT-34 cell line (AID 2202234); note: nearly all actives have a fitted effect of over 35% in size
Method in brief: as §2

[4] = BET inhibitor-based combinations targeting novel dependencies in MECOM-rearranged (r) AML: AML-191 cell line (AID 2202236; note: nearly all actives have a fitted effect of over 35% in size)
Method in brief: as §1

[5] = BET inhibitor-based combinations targeting novel dependencies in MECOM-rearranged (r) AML: AML-194 cell line (AID 2202237; note: nearly all actives have a fitted effect of over 40% in size)
Method in brief: as §1

[6] = BET inhibitor-based combinations targeting novel dependencies in MECOM-rearranged (r) AML: UCSD-AML1 cell line (AID 2202235); note: nearly all actives have a fitted effect of over 40% in size
Method in brief: as §2

[7] = BET inhibitor-based combinations targeting novel dependencies in MECOM-rearranged (r) AML: OCI-AML3 cell line (AID 2202232); settings: Potency: OCI-AML3 viability; note: nearly all actives have a fitted effect of over 35% in size
Method in brief: as §1
Potency is the fitted concentration of half-maximal effect.

C=C[C@H]1CN2CCC1C[C@@H]2[C@@H](O)c1ccnc2ccccc12 (stereo not given in full)
inactive: viability [1] 98.5% | Potency [3] | Potency [4] | Potency [5]
active: Potency [2] 5.9 µM

COC(=O)[C@]12CCC(C)(C)C[C@H]1[C@H]1C(=O)C=C3[C@@]4(C)C=C(C#N)C(=O)C(C)(C)[C@@H]4CC[C@@]3(C)[C@]1(C)CC2
active: Potency [1] 2.35 µM | Potency [6] 1.48 µM | Potency [4] 1.86 µM

CC(=O)OC[C@H]1O[C@@H]([S-])[C@H](OC(C)=O)[C@@H](OC(C)=O)[C@@H]1OC(C)=O.CC[PH+](CC)CC.[Au]
active: Potency [7] 0.296 µM | Potency [2] 0.235 µM | Potency [6] 0.934 µM | Potency [4] 1.05 µM | Potency [5] 2.95 µM

COC12C(COC(N)=O)C3=C(C(=O)C(C)=C(N)C3=O)N1CC1C2N1C (stereo not given)
inactive: viability [1] 107% | Potency [2] | Potency [6] | Potency [4]

CO/C1=C/C(C)=C\[C@@H](C)[C@@H](O)[C@@H](C)C/C(C)=C\C=C/[C@H](OC)[C@@H]([C@@H](C)[C@@H](O)[C@H](C)[C@@]2(O)C[C@@H](O)[C@H](C)[C@@H](C(C)C)O2)OC1=O
active: Potency [7] 0.124 µM | Potency [2] 0.0986 µM | Potency [3] 0.0879 µM

Cn1c(COP(=O)(NCCBr)NCCBr)cnc1[N+](=O)[O-]
inactive: viability [1] 123% | Potency [3] | Potency [6] | Potency [4] | Potency [5]

CC1(C)CC[C@]2(NC(=O)C(C)(F)F)CC[C@]3(C)[C@H](C(=O)C=C4[C@@]5(C)C=C(C#N)C(=O)C(C)(C)[C@@H]5CC[C@]43C)[C@@H]2C1
active: Potency [7] 1.48 µM | Potency [2] 1.18 µM | Potency [3] 1.66 µM | Potency [6] 1.32 µM | Potency [4] 1.86 µM
